Data from PubChem BioAssay (NCI).
This is part of a sample that, as a whole, favours compounds with a hit. Of some 83,000 tested, about 20% had one in any assay.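 Growth was measured after 48 h exposure to one concentration of compound in 96-well plates. Values under 10 count as active.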 Unmarked numbers belong to inactive results. Calls of active or inactive are those of the source.

Tests used:
Test in all cases: NCI-60 one-dose screen, 48 h (100 = growth as untreated, 0 = no growth, -100 = all killed)
Details in all cases: 10 µM unless noted
NCI-H23 lung = tested on: NCI-H23 lung
NCI-H226 lung = tested on: NCI-H226 lung
NCI-H322M lung = tested on: NCI-H322M lung
HOP-62 NSCLC = tested on: HOP-62 NSCLC
NCI-H460 lung = tested on: NCI-H460 lung
NCI-H522 lung = tested on: NCI-H522 lung
A549/ATCC NSCLC = tested on: A549/ATCC NSCLC
786-0 renal = tested on: 786-0 renal
COLO 205 colon = tested on: COLO 205 colon
DU-145 prostate = tested on: DU-145 prostate
K-562 leukemia = tested on: K-562 leukemia
MALME-3M melanoma = tested on: MALME-3M melanoma
MDA-MB-231 breast = tested on: MDA-MB-231 breast
RXF 393 renal = tested on: RXF 393 renal
SF-268 CNS = tested on: SF-268 CNS
SF-295 CNS = tested on: SF-295 CNS
SF-539 CNS = tested on: SF-539 CNS
UACC-257 melanoma = tested on: UACC-257 melanoma
M14 melanoma = tested on: M14 melanoma

SMILES | growth (NCI-H23 lung) | growth (NCI-H226 lung) | growth (NCI-H322M lung) | growth (HOP-62 NSCLC) | growth (NCI-H460 lung) | growth (NCI-H522 lung) | growth (A549/ATCC NSCLC) | growth (786-0 renal) | growth (COLO 205 colon) | growth (DU-145 prostate) | growth (K-562 leukemia) | growth (MALME-3M melanoma) | growth (MDA-MB-231 breast) | growth (RXF 393 renal) | growth (SF-268 CNS) | growth (SF-295 CNS) | growth (SF-539 CNS) | growth (UACC-257 melanoma) | growth (M14 melanoma)
O=C1CC(Sc2n[nH]c(-c3ccncc3)n2)C(=O)N1c1ccc(Br)cc1 (centres undefined) | 104% | 117% | 104% | 98.9% | 117% | -33.6% (active) | 106% | 106% | 116% | 117% | 88.5% | 104% | 99% | 137% | 117% | 107% | 102% | 105% | 115%
O=C(CCN1C(=O)/C(=C/c2ccc(F)cc2)SC1=S)N1CCOCC1 | 67.9% | 74.2% | 80.2% | 109% | 68.6% | -79% (active) | 81.5% | 67.1% | 75% | 35.8% | 43% | 46.1% | 60.9% | 47.7% | 86.7% | 104% | 68.6% | 52% | 57.1%
CN(C)c1nc(NCCNS(=O)(=O)c2ccc(C(=O)/C=C/c3ccc(Cl)cc3)cc2)nc(Nc2ccc(F)cc2)n1 | -38.6% (active) | -53.3% (active) | 6.91% (active) | 15.4% | -67.9% (active) | -87.4% (active) | -23.5% (active) | -86% (active) | -82.9% (active) | -23.1% (active) | 1.01% (active) | -46.6% (active) | -61.4% (active) | -81.3% (active) | 3.35% (active) | -26.6% (active) | -98% (active) | -4.45% (active) | -65.8% (active)
Cc1cccc(-c2nc(Nc3cccc(S(N)(=O)=O)c3)c3ccccc3n2)c1 | 39.6% | 54.3% | 52.2% | 80.2% | 37.6% | 4.87% (active) | 35.7% | 5.75% (active) | 51.9% | 57.3% | 10.2% | 75% | -13.6% (active) | 29.2% | 46.2% | 20.2% | -9.93% (active) | 87% | 54%
CCOC(=O)c1ccc(Nc2nc(NN)nc(-c3ccc(F)cc3)c2C#N)cc1 | 110% | 116% | 109% | 103% | 112% | 98.5% | 105% | 103% | 119% | 113% | 32.2% | 98.5% | 76.7% | 142% | 109% | 97.8% | 104% | 103% | 98%
O=C(CN1C(=O)/C(=C/c2ccccc2Cl)SC1=S)N1CCOCC1 | 98% | 77.9% | 95.3% | 116% | 107% | -74.8% (active) | 97.8% | 80.4% | 100% | 78.1% | 27% | 76.3% | 94.3% | 77.4% | 106% | 107% | 91.7% | 94.3% | 85.3%
COc1cccc(-c2nc(Nc3ccc(S(N)(=O)=O)cc3)c3ccccc3n2)c1 | 37.9% | 25.9% | 50.3% | 58.9% | 18.4% | 23.9% | 27.7% | 5.42% (active) | 27.8% | 29.4% | 10.3% | 37.9% | 13.3% | 12.5% | 33.7% | 2.4% (active) | 11.9% | 68.4% | 38.7%
COc1ccc2[nH]c(O)c(N=NC(=O)Cn3c(-c4ccccc4)nc4cc(C)ccc43)c2c1 | 13.4% | 11.7% | 49.5% | 47.9% | 44.3% | 57% | 15.3% | 4.55% (active) | 64.5% | 38.2% | 12.3% | -48% (active) | -26.3% (active) | -35.6% (active) | 38.5% | 44.9% | -28.1% (active) | 21.7% | 9.19% (active)
Cc1sc2c(c1C)C(c1ccc(Cl)cc1)=N[C@@H](CC(=O)NCCCCCNC(=O)COc1ccc(C3CCC(=O)NC3=O)cc1)c1nnc(C)n1-2 (some centres undefined) | 47.3% | 8.38% (active) | 23.7% | 16% | 73% | 3.85% (active) | 25.7% | 26.5% | -61.7% (active) | 88.5% | 28.4% | 13% | 5.01% (active) | 45.3% | 65.4% | 9.91% (active) | 23.1% | 49.3% | 17.6%
CC1(c2cc3cc(Br)ccc3oc2=O)NC(=O)c2c(/C=C/C(=O)OC3CC4CCC3(C)C4(C)C)cccc2N1 (centres undefined) | 79.1% | 75.9% | 81.2% | 92.5% | 73.6% | 68.3% | 54.6% | 91.5% | 88.7% | 84.3% | 28.4% | 102% | 98.2% | 75.2% | 82.8% | 64% | 96.8% | 77% | 86%
CCCCCCCS(=O)(=O)N1CCCC(C(=O)Nc2nc3ccc(NC(=O)c4ccc(F)c(OC)c4F)cc3s2)C1 (centres undefined) | 27.3% | 31.8% | 77.7% | 60.8% | 69.7% | 24.7% | 60.5% | 50% | 82.9% | 63.5% | 61.8% | 35.4% | 14.7% | -48.1% (active) | 63.1% | 48.7% | 25.8% | 69% | 72.5%
N/C(=N\c1nc2ccccc2s1)NC(=O)Nc1c(Cl)cccc1Cl | 31.9% | 67.2% | 68.2% | 58.7% | 17.8% | -19.3% (active) | 38.8% | 52.5% | 46.2% | 55.1% | 19.6% | 44% | 28.9% | 80.8% | 42.2% | 28.2% | 30.8% | 75.4% | 21.8%
O=C(NN1C(=O)/C(=C/C=C/c2ccc([N+](=O)[O-])o2)SC1=S)c1ccc(Cl)cc1 | -86.7% (active) | -97.1% (active) | -100% (active) | -98.8% (active) | -72.7% (active) | -88.8% (active) | -86.7% (active) | -82.3% (active) | -94.8% (active) | -100% (active) | 3.88% (active) | -96% (active) | -97.5% (active) | -92.1% (active) | -86.4% (active) | -91.9% (active) | -95.2% (active) | -93.3% (active) | -68.7% (active)
CN(C)c1nc(NCCNS(=O)(=O)c2ccc(C3=Nc4c(N)nc(N)nc4NC(c4ccc(F)cc4)C3)cc2)nc(Nc2ccc(F)cc2)n1 (centres undefined) | 64.5% | 53% | 63.3% | 72.4% | 21.7% | 42.1% | 66.3% | 30.2% | 37.9% | 54.2% | 3.61% (active) | 47.1% | 20.8% | 16.5% | 31.9% | 57.3% | -25.3% (active) | 59.3% | 28%
COc1ccc(C2CC(c3ccc(S(=O)(=O)NCCNc4nc(Nc5ccc(F)cc5)nc(N(C)C)n4)cc3)=Nc3c(N)nc(N)nc3N2)cc1 (centres undefined) | 90.4% | 84.4% | 96.6% | 90.3% | 73.6% | 89.4% | 91.3% | 50.2% | 82.8% | 102% | 35.6% | 106% | 64.2% | 53.3% | 73.8% | 94.8% | 75.4% | 100% | 81.9%
Cc1cc2nc3c4ccccc4n(CC4=NCCN4)c3nc2cc1C | -56% (active) | 23.9% | 22.3% | -72.5% (active) | -84.1% (active) | 2.32% (active) | -85.2% (active) | -97% (active) | 43.8% | 2.14% (active) | -13.1% (active) | -92.7% (active) | -43.2% (active) | -67.2% (active) | 40.7% | -74.8% (active) | -94.2% (active) | -44.4% (active) | -79.2% (active)
